From PubChem BioAssay AID1259415 (National Center for Advancing Translational Sciences (NCATS), 2018)
Screen size: about 410,000 compounds; about 18,000 (4.4%) were called active. Inconclusive results (about 7%) are left out. This is one part of a sample in which actives are shown more often than they occur. No stated cut-off is given here; in the data, active means activity change below about -60%; inconclusive means no clear call, values can overlap the other calls; inactive means above about -39%.

Test: qHTS Assay for inhibitors of the human cytomegalovirus (HCMV)
Conditions: HFF cells, HCMV-luciferase reporter, 72 h; at 57.5 µM; active compounds read low
Text: NCGC Assay Overview: Infection with human cytomegalovirus (HCMV) continues to pose significant threats for pregnant women and immunocompromised hosts. HCMV causes serious morbidity and mortality in transplant recipients, and congenital HCMV is the leading infectious cause of mental retardation and deafness in children. In the 1990s, the annual costs associated with the disease burden of congenital CMV were estimated at around $2 billion. A HCMV vaccine is not available yet and HCMV therapies result in intolerable side effects and emergence of drug resistant viruses. […] Towards this goal we have developed and characterized a luciferase HCMV reporter that was initially used in 96 well plates and then optimized to 1536-well plates for utilization in screening of the MLSMR collection, the NGCG diversity collection and the NCGC Pharmaceutical Collection of approved and investigational drugs.
NCGC Assay Protocol Summary:
This is a cell-based assay for HCMV inhibition in HFFs cells. The screening used 2 compound doses and the HCMV-luciferase at MOI of 1 PFU/cell. Cells were treated and infected with HCMV. At 72 h post infection cell lysates were collected and luciferase activity was determined using the Glomax-Multi + Detection System (Promega, Madison, WI). Data were normalized to the controls for basal activity (buffer only) and known HCMV inhibitors Salinmoycin.
1536-well assay protocol for the assay:
(1) Add 3 ul CMV/HFF cell culture. 1000 cells/well in DMEM nirmal media.
(2) Incubate 16 hr at 37C.
(3) Add 23 nl control compound, 10uM of Salinomycin.
(4) Add 23 nl compounds in DMSO solution.
(5) Add 3 ul CMV suspension. Final 1 puf/ul, Virus stock 2000pfu/ul
(6) Incubate 72 hrs at 37C.
(7) Add 4 ul OneGlo Luc Reagent.
(8) Incubate 5 min at room temperature.
On the % scale 0 is the no-effect control and ±100 the full control effect.

SMILES	activity change, negative = inhibition
Cc1cc(N2CCN(c3cccc(C(F)(F)F)c3)CC2)n2nc(-c3ccccc3)nc2n1	-20.6% (inactive)
O=C1CCCN1CCCNC(=S)Nc1ccc(F)c(Cl)c1	-22.1% (inactive)
Cc1ccc(-c2cnc(NCc3ccc(C(C)C)cc3)n2C)cc1	-37.1% (inactive)
O=C(CNS(=O)(=O)c1ccc2ccccc2c1)Nc1ccc(F)c(F)c1F	0% (inactive)
O=C(Oc1ccc(-c2nnco2)cc1)c1ccc(F)c(S(=O)(=O)N2CCOCC2)c1	34.8% (inactive)
CCC(C(=O)Nc1cccc(Cl)c1C)n1nc(-c2ccc(C)cc2)ccc1=O (centres undefined)	12.4% (inactive)
O=C(CSc1nnc(-c2ccccc2F)o1)Nc1cccc(C(F)(F)F)c1	98.3% (inactive)
COCCCNC(=O)c1cccc2c(-c3ccc(O)c(OC)c3)coc12	71.3% (inactive)
O=C(NCc1nnc(SCC(=O)N2CCC(Cc3ccccc3)CC2)o1)c1ccco1	-25.7% (inactive)
CCOC(=O)N1CCN(C(=O)C2CCN(S(=O)(=O)c3cc(Cl)ccc3OCC)CC2)CC1	-87% (active)
CC(=O)Nc1ccc(Nc2nc3c(S(=O)(=O)c4ccc(C)c(C)c4)nnn3c3ccccc23)cc1	-35.4% (inactive)
CCc1nnc(SCc2c(F)cccc2Cl)c2cc3sccc3n12	-67.2% (active)
C/C(N)=C(/C#N)C(=O)COC(=O)C1=NN(c2ccccc2)C(=O)CC1	36.4% (inactive)
Cc1cc(C)c(NC(=O)CN2CCCCCC2)c(C)c1	-39.4% (inactive)
O=C1Cc2cc(S(=O)(=O)Nc3ccc(OC(F)(F)F)cc3)cc3c2N1CCC3	14.6% (inactive)
CCOc1ccc2nc(N3CCC(C(=O)Nc4cc(C)ccc4C)CC3)sc2c1	20% (inactive)
Cc1ccc(Nc2c(-c3ccc(Cl)cc3)nc3sccn23)c(C)c1	-23.6% (inactive)
C[C@H]1CN([C@@H](C)CO)C(=O)Cc2cc(NS(C)(=O)=O)ccc2O[C@@H]1CN(C)CC1CC1	-70.1% (active)
CCOc1ccccc1Nc1nnc(SCC(=O)Nc2cc(C)on2)s1	45.8% (inactive)
CCCCOc1ccc(CSC(=N)N)cc1[N+](=O)[O-]	-63.8% (active)
Cc1cccc(CC(=O)Nc2cccc(-c3cn4cccnc4n3)c2)c1	10% (inactive)
Cc1cccc2cc(CN(Cc3nnnn3Cc3ccccc3)C3CCCC3)c(=O)[nH]c12	-5.56% (inactive)
N/C(=N\OC(=O)CCc1ccccc1)c1ccc(Cl)cc1	10.6% (inactive)
COc1ccc2[nH]c3nc(SCC(=O)NC4CC4)nnc3c2c1	13.8% (inactive)
COc1ccc(/C=C2/C(=O)N(c3ccccc3)N=C2C)c(OC)c1	67.9% (inactive)
COc1ccc(C(C[N+](=O)[O-])n2nc(C)cc2C)cc1 (centres undefined)	-11% (inactive)
Cc1scc(C(=O)NNC(=S)NCc2ccccc2)c1C	-63.5% (active)

SMILES	activity change, negative = inhibition
COc1ccc(NC(=O)N(C)C[C@@H]2OCCCC[C@@H](C)Oc3ccc(NC(=O)NC4CCCCC4)cc3C(=O)N([C@H](C)CO)C[C@@H]2C)cc1	1.75% (inactive)
CC1(C)CC(N2CCN(C(c3ccccc3)c3ccccc3)CC2)=CC(=[N+]2CCCCC2)C1	-98.5% (active)
CCCNC(=O)C1(C)CCCN(Cc2c(C)nn(-c3ccccc3)c2C)C1 (centres undefined)	-77% (active)
O=C(Nc1ccc(Cl)cc1C(=O)c1ccccc1)c1cc(Cl)cc(Cl)c1	5.04% (inactive)
CN1C(=O)c2ccccc2Sc2ccc(NC(=O)Cc3ccc(Cl)cc3)cc21	-23.7% (inactive)
Cc1nc(CNS(=O)(=O)c2cc([N+](=O)[O-])ccc2C)cs1	17.1% (inactive)
CCc1ccccc1NC(=O)CN(C)C(=O)c1cc(C2CC2)nn1-c1ccccc1	-18% (inactive)
O=C(Cn1ncn2nc(-c3cccs3)cc2c1=O)NCc1cccc(Br)c1	12.3% (inactive)
NC1(C#Cc2ccc(F)c(-c3noc4ccccc34)c2)CCCCC1	-18.5% (inactive)
CCCOc1ccc(NC(=O)CC2C(=O)N(c3ccccc3)C(=O)N2Cc2ccco2)cc1 (centres undefined)	38.3% (inactive)
COc1cc(CNCCSc2nnnn2C)ccc1OCc1ccc(Cl)cc1Cl	-13.2% (inactive)
O=C(N/N=C/C=C/c1ccccc1)C1CC1(c1ccccc1)c1ccccc1 (centres undefined)	-22.7% (inactive)
COc1ccc(NC(=O)/C(N=Nc2cccc(S(=O)(=O)Nc3ccc(SC(F)F)cc3)c2)=C(\C)O)cc1	-70.6% (active)
COc1cc2c(cc1OC)C(=O)NCC(C)(C)O2	-102% (active)
CCCCNS(=O)(=O)CCNCc1ccccc1OC	-20.1% (inactive)
Cc1nc(SCC(=O)N2CCN(c3ccccc3)CC2)[nH]c(=O)c1C	17.7% (inactive)
NS(=O)(=O)c1ccc(CCNC(=O)COC(=O)COc2cccc(C(F)(F)F)c2)cc1	-3.4% (inactive)
O=C(Nc1c(Cl)c(C2CC2)nn1-c1ccccc1)C(Cl)(Cl)Cl	12.3% (inactive)
CCN(CC)c1ccc(/C=N/NC(=O)CNC(=O)c2cccs2)cc1	-20% (inactive)
O=[N+]([O-])c1ccccc1S(=O)(=O)Nc1cccc2cccnc12	-100% (active)
CC(=O)Nc1ccc2nc(SCCOc3cc(C)cc(C)c3)sc2c1	-35% (inactive)
Cc1cc(C(=O)NC2CCCc3c2cnn3-c2cccc(C)c2C)c(C)o1 (centres undefined)	-73.8% (active)
Cc1ccc(Nc2c(-c3ccc(C)cc3)nc3cnccn23)cc1	31.2% (inactive)
COc1ccccc1CCNC(=O)c1cccn1-c1nnc(N2CCCCC2)s1	-14.3% (inactive)
COc1ccc(S(=O)(=O)NNC(=O)Nc2ccc(C)cc2)c(OC)c1	-7.23% (inactive)
Cc1ccc(-c2onc(C)c2C)cc1S(=O)(=O)Nc1ccccn1	52.8% (inactive)
Cc1ncn2cc(-c3ccc(Cl)cc3Cl)[nH]c(=O)c12	-32.3% (inactive)
